# Results reported in PubChem BioAssay.
# The source made the active and inactive calls. Unless noted, no rule for the calls is given here.
# Legend:
# [1] = HepG2 liver cancer cell viability effects, profiling panel, resazurin fluorescence, 24 h, PK04 Diversity Set (AID 1172); details: higher = more signal
# [2] = basal S. cerevisiae growth modulation, no modifier, primary screen, OD600, strain BY4716, 24 h, basal condition (AID 1173); details: OD600, 24 h, higher = more signal, called active from +8 up or from −8 down
# [3] = MM1S myeloma cell viability, profiling panel, resazurin fluorescence, basal, 24 h, PK04 Diversity Set (AID 1174); details: higher = more signal, called active from +8 up or from −8 down;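 also: MM1S multiple myeloma cell line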
# [4] = molecular target: Dihydroorotate dehydrogenase (quinone), mitochondrial (Plasmodium falciparum (isolate 3D7)) (UniProt Q08210); assay: PfDHODH enzyme inhibitors, primary screen, biochemical, C-terminal His tag, absorbance 600 nm (AID 1175); details: DCIP absorbance 600 nm, higher = more signal, called active from +8 up or from −8 down;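 also: recombinant parasite enzyme with a five histidine tag at its C terminus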
# [5] = P. aeruginosa biofilm formation inhibitors, primary screen, strain PAO1, LB-PBS medium, absorbance 600 nm (AID 1176); details: P. aeruginosa PAO1 growth/biofilm, A600, 12 h; higher = more signal
# [6] = S. cerevisiae RM11-1a growth modifiers, primary screen, strain RM11-1a, OD600, basal, 24 h (AID 1177); details: OD600, 24 h, higher = more signal, called active from +8 up or from −8 down;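 also: cultures grown under basal conditions with no added stressor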
# [7] = E. coli acrAB mutant growth effects, primary screen, E. coli filamentation inducers, strain DRC39, OD650, 24 h (AID 1178); details: higher = more signal, called active from +8 up or from −8 down;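 also: growth measured as culture turbidity by optical density at 650 nm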
# [8] = E. coli acrAB mutant growth effects, primary screen, E. coli filamentation inducers, strain DRC39, OD650, 48 h (AID 1179);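 also: screen aims at cell division blockers that make cells filament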; details: E. coli DRC39 delta-acrAB growth, higher = more signal, called active from +8 up or from −8 down
# [9] = RPMI8226 myeloma cell viability, profiling panel, resazurin fluorescence, basal, 24 h, PK04 Diversity Set (AID 1180); details: higher = more signal;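 also: RPMI8826 multiple myeloma cell line at 5000 cells per well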
# [10] = molecular target: E3 ubiquitin-protein ligase XIAP (Homo sapiens) (UniProt P98170); assay: XIAP binders, primary screen, biophysical, small-molecule microarray, fluorescence 635 nm (AID 1181); details: small-molecule microarray binding, higher = more signal;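 also: score merges 667 nm emission and signal to noise over triplicate slides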
# [11] = tested on: XIP peptide (Xip251-270) binding; assay: small-molecule binders of XIP peptide, primary screen, biochemical, small-molecule microarray, fluorescence 635/667 nm, 0.1 µg/mL protein (AID 1182); details: fluorescent protein binding, 635 nm, higher = more signal, called active from +8 up or from −8 down
# XIP peptide (Xip251-270) = assay: small-molecule binders of XIP peptide, primary screen, biochemical, small-molecule microarray, fluorescence 635/667 nm, 0.5 µg/mL protein (AID 1183); details: small-molecule microarray binding, fluorescence 635 nm; higher = more signal
# [12] = Plasmodium falciparum growth inhibition, primary screen, strain 3D7, DAPI fluorescence, 100 nL (AID 1184);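 also: parasites grown inside human red blood cells in medium with human serum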; details: P. falciparum 3D7 growth, 3 d, higher = more signal
# [13] = molecular target: Homeobox protein Hox-A13 (Mus musculus) (UniProt Q62424); assay: inhibitors of HoxA13-DNA binding, primary screen, biochemical, fluorescence polarization, labeled oligonucleotide (AID 1185); details: 15 min, higher = more signal, called active from +8 up or from −8 down
# [14] = inhibitors of hydroxyurea-induced Chk1 phosphorylation, primary screen, imaging, HeLa, phospho-Chk1 antibody, percent positive cells (AID 1186); details: hydroxyurea-induced phospho-Chk1 immunofluorescence imaging, higher = more signal
# [15] = inhibitors of hydroxyurea-induced Chk1 phosphorylation, primary screen, imaging, HeLa, phospho-Chk1 nuclear intensity (AID 1187); details: hydroxyurea-induced phospho-Chk1 immunofluorescence imaging, higher = more signal
# Sequence of Dihydroorotate dehydrogenase (quinone), mitochondrial (Plasmodium falciparum (isolate 3D7)) (Q08210 whole entry, looked up): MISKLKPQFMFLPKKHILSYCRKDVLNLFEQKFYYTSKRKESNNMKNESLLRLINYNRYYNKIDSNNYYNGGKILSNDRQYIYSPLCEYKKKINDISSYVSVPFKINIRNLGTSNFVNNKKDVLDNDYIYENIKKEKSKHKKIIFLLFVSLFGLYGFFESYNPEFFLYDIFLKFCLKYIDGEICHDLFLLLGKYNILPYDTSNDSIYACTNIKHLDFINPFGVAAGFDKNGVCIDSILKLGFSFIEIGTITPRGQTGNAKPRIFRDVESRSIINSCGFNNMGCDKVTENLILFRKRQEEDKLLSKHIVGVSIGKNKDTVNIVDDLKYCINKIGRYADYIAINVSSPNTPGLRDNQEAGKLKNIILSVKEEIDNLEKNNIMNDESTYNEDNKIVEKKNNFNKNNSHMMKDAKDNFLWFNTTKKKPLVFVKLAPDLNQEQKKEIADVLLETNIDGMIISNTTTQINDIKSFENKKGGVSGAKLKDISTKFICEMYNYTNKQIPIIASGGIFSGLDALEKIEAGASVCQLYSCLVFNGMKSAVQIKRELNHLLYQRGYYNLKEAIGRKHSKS
# Sequence of E3 ubiquitin-protein ligase XIAP (Homo sapiens) (P98170 whole entry, looked up): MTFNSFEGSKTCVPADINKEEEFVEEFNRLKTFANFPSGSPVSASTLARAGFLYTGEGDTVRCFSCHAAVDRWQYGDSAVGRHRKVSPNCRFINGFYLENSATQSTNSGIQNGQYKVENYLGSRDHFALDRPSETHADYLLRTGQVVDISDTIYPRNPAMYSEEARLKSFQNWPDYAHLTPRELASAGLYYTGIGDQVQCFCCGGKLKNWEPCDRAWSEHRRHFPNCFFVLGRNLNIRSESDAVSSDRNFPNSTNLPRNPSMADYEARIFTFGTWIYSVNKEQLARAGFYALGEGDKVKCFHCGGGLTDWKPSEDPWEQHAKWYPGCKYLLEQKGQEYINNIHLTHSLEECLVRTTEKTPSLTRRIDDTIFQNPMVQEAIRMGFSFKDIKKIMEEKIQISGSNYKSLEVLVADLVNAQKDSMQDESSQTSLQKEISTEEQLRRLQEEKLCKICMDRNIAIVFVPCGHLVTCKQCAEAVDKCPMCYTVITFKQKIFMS
# Sequence of Homeobox protein Hox-A13 (Mus musculus) (Q62424 whole entry, looked up): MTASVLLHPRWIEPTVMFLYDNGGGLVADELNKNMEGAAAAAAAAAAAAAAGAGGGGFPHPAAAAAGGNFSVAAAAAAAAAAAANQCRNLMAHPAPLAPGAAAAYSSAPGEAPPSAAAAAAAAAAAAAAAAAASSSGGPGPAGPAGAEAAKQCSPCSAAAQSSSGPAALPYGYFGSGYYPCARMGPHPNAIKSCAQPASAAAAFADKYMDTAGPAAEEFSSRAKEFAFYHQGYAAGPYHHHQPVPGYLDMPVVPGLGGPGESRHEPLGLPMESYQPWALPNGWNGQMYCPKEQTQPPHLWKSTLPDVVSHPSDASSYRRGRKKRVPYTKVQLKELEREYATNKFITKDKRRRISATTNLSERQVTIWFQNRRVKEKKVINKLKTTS
SMILES,z-score [1],z-score [2],z-score [3],composite z-score [4],z-score [5],z-score [6],z-score [7],z-score [8],z-score [9],composite z-score [10],composite z-score [11],composite z-score (XIP peptide (Xip251-270)),z-score [12],z-score [13],z-score [14],z-score [15]
COc1cc2c(cc1OC)CN(C(=O)[C@H]1[C@@H]3C(=O)O[C@@H](c4ccccc4)[C@@H](c4ccccc4)N3[C@@H](c3ccc(O)cc3)[C@]13C(=O)Nc1ccc(C#CCCO)cc13)CC2,-0.29,0.966 (inactive),0.577 (inactive),0.857 (inactive),0.393 (inactive),1.16 (inactive),0.0945 (inactive),-0.712 (inactive),0.756,-0.249,0.22 (inactive),0.798,-1.56,-3.49 (inactive),0.113 (inactive),0.393 (inactive)
C=C(CC1([C@@H](NP(=O)(c2ccccc2)c2ccccc2)[C@H]2C[C@@H]2CCCC)CC1)c1ccccc1,2.02,1.06 (inactive),1.07 (inactive),-0.424 (inactive),0.812 (inactive),0.753 (inactive),-0.167 (inactive),-0.821 (inactive),3.34,-0.167,-0.0402 (inactive),0.143,-0.548,-2.33 (inactive),0.779 (inactive),1.12 (inactive)
C=C[C@@H](COC(=O)OC(C)(C)C)N(Cc1ccc(OC)cc1)S(=O)(=O)c1ccc(Br)cc1,0.163,0.119 (inactive),0.67 (inactive),-0.316 (inactive),-0.177 (inactive),0.378 (inactive),-0.807 (inactive),-0.667 (inactive),-0.918,0.1,0.323 (inactive),0.219,0.605,-0.981 (inactive),0.344 (inactive),0.447 (inactive)
NC(=O)[C@@H]1[C@H]2C(=O)O[C@H](c3ccccc3)[C@H](c3ccccc3)N2[C@H](c2ccc(O)cc2)[C@@]12C(=O)Nc1ccccc12,0.363,-1.39 (inactive),0.307 (inactive),-0.565 (inactive),0.449 (inactive),-0.665 (inactive),0.385 (inactive),-0.766 (inactive),-0.224,0.0073,0.138 (inactive),0.507,-1.28,-5.09 (inactive),-0.0838 (inactive),-0.0447 (inactive)
CCCCCCc1nc(-c2ccc(OC)nc2)cc2c1[Si](C(C)C)(C(C)C)O[C@H]2c1ccccc1,0.153,0.676 (inactive),0.0809 (inactive),-0.0348 (inactive),0.256 (inactive),0.056 (inactive),0.231 (inactive),-0.0838 (inactive),0.732,-0.241,-0.652 (inactive),-0.487,-0.421,-2.62 (inactive),-0.732 (inactive),-0.722 (inactive)
[N-]=[N+]=Nc1ccccc1[C@@H]1OC(c2ccc(OCCCO)cc2)=N[C@]1(Cc1ccccc1)C(=O)N1CCOCC1,-0.601,-0.294 (inactive),-1.6 (inactive),0.291 (inactive),-0.0279 (inactive),0.857 (inactive),0.266 (inactive),-0.412 (inactive),-1.58,-0.0062,0.665 (inactive),0.632,-2.32,-4.82 (inactive),-0.208 (inactive),-0.0135 (inactive)
CC(C)C(O)C1C=CC2C(=O)N(c3ccccc3)C(=O)C2N1Nc1ccc([N+](=O)[O-])cc1 (centres undefined),-0.283,-0.539 (inactive),-0.413 (inactive),-0.0755 (inactive),0.312 (inactive),-0.0749 (inactive),-0.912 (inactive),-0.347 (inactive),-0.601,0.302,-0.354 (inactive),-0.266,0.935,-3.78 (inactive),0.659 (inactive),-0.404 (inactive)
CC(C)OC(=O)C=C1C[C@@H](c2ccccn2)O[C@@H](c2ccccn2)O1,-0.802,-1.97 (inactive),-0.377 (inactive),0.409 (inactive),0.0362 (inactive),-0.391 (inactive),-0.471 (inactive),0.115 (inactive),-0.474,0.462,1.4 (inactive),-0.0957,-0.929,-5.67 (inactive),0.367 (inactive),0.129 (inactive)
COCCOC(=O)N1C(=O)[C@@]2(c3cc(C#Cc4ccc(OC)cc4)ccc31)[C@H](c1ccc(O)cc1)N1[C@H](c3ccccc3)[C@H](c3ccccc3)OC(=O)[C@H]1[C@@H]2C(=O)N1CCc2cc(OC)c(OC)cc2C1,0.28,-0.465 (inactive),-0.0918 (inactive),-0.463 (inactive),0.457 (inactive),-0.694 (inactive),-0.232 (inactive),-0.779 (inactive),0.572,-0.197,0.109 (inactive),0.629,-2.17,-1.71 (inactive),0.264 (inactive),0.948 (inactive)
COC(=O)[C@@]1(Cc2ccccc2)[C@H]2c3cc(C(=O)N(C)C)n(Cc4ccsc4Br)c3C[C@H]2CN1C(=O)c1ccccc1,-1.77,1.92 (inactive),-1.74 (inactive),0.486 (inactive),0.467 (inactive),1.24 (inactive),0.156 (inactive),0.0523 (inactive),-3.12,0.0496,0.274 (inactive),0.116,-1.51,-4.23 (inactive),0.567 (inactive),0.0591 (inactive)
C=CCN1C(=O)[C@]2(O[C@H](CCn3cc([C@H](O)c4ccccc4)nn3)[C@@H]([Si](C)(C)c3ccc(OC)cc3)[C@@H]2C)c2cc(N3CCC3=O)ccc21,0.0514,0.743 (inactive),-1.85 (inactive),1.04 (inactive),0.0245 (inactive),2.44 (inactive),0.518 (inactive),-0.0117 (inactive),-1.67,0.0623,0.393 (inactive),0.128,-2.89,-5.76 (inactive),-0.318 (inactive),-0.171 (inactive)
O=C1c2ccccc2[C@](Cc2ccccc2I)(C(=O)NCC(F)(F)F)[C@H](c2ccc(CO)cc2)N1Cc1ccccc1Cl,1.08,-1.32 (inactive),0.519 (inactive),-0.246 (inactive),0.723 (inactive),-0.838 (inactive),0.489 (inactive),0.53 (inactive),0.417,-0.0663,0.149 (inactive),0.776,-0.562,-4.2 (inactive),-0.151 (inactive),-0.557 (inactive)
C=C[C@H](OC)[C@@H](OC(=O)Nc1ccc(OC)cc1)c1ccc(O)c(F)c1,-0.709,-3.76 (inactive),-1.78 (inactive),-1.89 (inactive),1.05 (inactive),0.974 (inactive),1.41 (inactive),0.98 (inactive),1.69,0.0623,-0.0346 (inactive),-0.893,-0.343,-3.1 (inactive),0.495 (inactive),0.76 (inactive)
CCN(CC)c1ccc(N2CC=CC34O[C@@H]5C=CCCOC(=O)C5[C@H]3C(=O)N(CCCCCCO)[C@@H]4C2=O)cc1 (some centres undefined),0.846,-1.04 (inactive),1.55 (inactive),-0.324 (inactive),0.786 (inactive),-1.31 (inactive),1.07 (inactive),0.534 (inactive),1.04,0.127,0.0059 (inactive),0.375,-0.459,-5.73 (inactive),-0.43 (inactive),0.419 (inactive)
O=C1O[C@@H](c2ccccc2)[C@@H](c2ccccc2)N2[C@@H](c3ccccc3OCCO)[C@]3(C(=O)Nc4ccc(C#CC5=CCCCC5)cc43)[C@@H](C(=O)N3CCCCCCC3)[C@H]12,-0.868,0.98 (inactive),-6.31 (inactive),-0.35 (inactive),1.63 (inactive),1.19 (inactive),-0.994 (inactive),-0.576 (inactive),-4.11,1.56,5.92 (inactive),0.797,-2,-13.8 (active),-0.0478 (inactive),-0.372 (inactive)
C=CCN1C(=O)[C@@]2(CC=C)N=C(c3ccc(OCCCO)cc3)O[C@H]2c2ccccc21,-0.492,-2.87 (inactive),-3.88 (inactive),-1.17 (inactive),2.21 (inactive),0.113 (inactive),1.19 (inactive),2.46 (inactive),-3.54,0.0842,0.881 (inactive),0.751,-1.99,-2.65 (inactive),-0.772 (inactive),-0.86 (inactive)
C=C(COC)/C(=C/C[C@H](OC(C)=O)c1ccc(CO)o1)c1cc(C(=O)OC)ccc1OC,-0.613,-0.0209 (inactive),-0.891 (inactive),-6.52 (inactive),-0.317 (inactive),-0.253 (inactive),-1.38 (inactive),-0.816 (inactive),-0.746,0.0101,0.443 (inactive),-0.257,-2.07,-4.87 (inactive),-0.45 (inactive),-0.735 (inactive)
C=C(/C(=C/C[C@H](OC(C)=O)c1ccc(CO)o1)c1cc(C(=O)OC)ccc1OC)C(C)C,-0.783,0.18 (inactive),-1.14 (inactive),-3.65 (inactive),-0.0342 (inactive),0.447 (inactive),-1.42 (inactive),-0.94 (inactive),-1.34,-0.0807,-0.508 (inactive),-0.567,-2.09,-4.8 (inactive),-0.33 (inactive),-0.286 (inactive)
C=CCOC(=O)[C@@H]1[C@H]2C(=O)O[C@H](c3ccccc3)[C@H](c3ccccc3)N2[C@H](c2ccc(OCCOC(=O)[C@H]3C[C@H]4C(=O)N5CCC[C@H]5C(=O)N4[C@H]3c3ccc(O)cc3)cc2)[C@@]12C(=O)Nc1ccc(I)cc12,-0.91,0.148 (inactive),0.119 (inactive),1.01 (inactive),3.16 (inactive),1.27 (inactive),0.0092 (inactive),-0.743 (inactive),-0.432,-0.02,1.93 (inactive),0.833,-1.56,1.53 (inactive),-0.0415 (inactive),0.0454 (inactive)
